A selection: hits, their analogues and other compounds. The true share with any hit is near 4.6%.
ADAM10 inh: human ADAM10 inhibitors, primary screen, biochemical, QFRET, HTS; Disintegrin and metalloproteinase domain-containing protein 10 (Homo sapiens), O14672; inhibition, % at 7 µM; recombinant ADAM10, EDANS/DABCYL FRET peptide cleavage, 3 h; 370,000 tested, 0.62% active; AID 720582, 2013;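 active = inhibition above a per-campaign cutoff equal to the mean of compounds falling between control-based bounds plus 3 SD, cut at about 20% in these data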;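 note: 0% = DMSO wells while the 100% control is not disclosed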
proKLK7 act: proKLK7 zymogen activators, primary screen, biochemical, fluorescence intensity. activation, % at 7 µM. Kallikrein-7 (Homo sapiens), P49862. 370,000 tested, 0.9% active. purified proKLK7, EDANS-DABCYL substrate fluorescence; 100% is mature enzyme control, 0% vehicle. AID 652039, 2013;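 active = activation above the mean of all tested compounds plus 3 SD, computed per campaign excluding outliers beyond control limits, cut at about 13% in these data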
GRIN3A LBD mod: binders of NR3A ligand-binding domain, primary screen, biophysical, differential scanning fluorimetry, uHTS; NR3A LBD differential scanning fluorimetry, Tm shift; 0% = protein alone, 100% = glycine-bound protein; Tm shift relative to glycine control, % at 25 µM; 340,000 tested, 2.5% active; AID 1259313, 2017;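 active = melting temperature shift of at least 10% of the positive control shift, at one fixed dose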
ADAM17 inh: ADAM17 inhibitors, primary screen, biochemical, QFRET; recombinant ADAM17, EDANS/DABCYL FRET peptide cleavage; inhibition, % at 6.95 µM; 370,000 tested, 0.83% active; Disintegrin and metalloproteinase domain-containing protein 17 (Homo sapiens), P78536;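 active = inhibition above the mean of compounds lying between control limits plus 3 SD, set per campaign, cut at about 8.5% in these data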;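 note: 0% = DMSO-only wells as the low control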
Target sequence (P78536 215-824 limits assumed): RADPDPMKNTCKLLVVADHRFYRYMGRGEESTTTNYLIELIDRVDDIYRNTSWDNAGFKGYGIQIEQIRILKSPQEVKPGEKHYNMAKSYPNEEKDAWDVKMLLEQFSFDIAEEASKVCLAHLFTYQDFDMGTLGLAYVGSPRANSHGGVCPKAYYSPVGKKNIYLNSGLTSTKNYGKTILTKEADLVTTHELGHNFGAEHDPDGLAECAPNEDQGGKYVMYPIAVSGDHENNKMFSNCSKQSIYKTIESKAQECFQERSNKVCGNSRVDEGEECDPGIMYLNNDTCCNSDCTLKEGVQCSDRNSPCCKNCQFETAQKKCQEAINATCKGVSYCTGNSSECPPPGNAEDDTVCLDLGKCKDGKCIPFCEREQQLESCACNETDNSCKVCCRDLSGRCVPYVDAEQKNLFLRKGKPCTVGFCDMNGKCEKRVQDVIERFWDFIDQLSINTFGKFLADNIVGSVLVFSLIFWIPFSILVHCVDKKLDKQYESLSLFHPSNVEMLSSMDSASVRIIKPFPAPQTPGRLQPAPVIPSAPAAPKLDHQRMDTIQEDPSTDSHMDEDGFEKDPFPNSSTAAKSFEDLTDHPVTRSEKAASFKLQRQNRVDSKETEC
FAS TE block: FAS thioesterase domain inhibitors, primary screen, biochemical, fluorescence intensity, uHTS; 360,000 tested, 0.67% active; Fatty acid synthase (Homo sapiens), P49327; AID 602261, 2012; recombinant FAS-TE, OMFH fluorogenic substrate, fluorescence endpoint; inhibition, % at 15 µM;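 active = compounds whose normalised, plate-corrected inhibition of enzyme fluorescence in the single-dose primary screen is 50% or more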;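 note: 0% = DMSO with enzyme and 100% = substrate without enzyme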
ADAM10 ctr: ADAM10 inhibitors, counter-screen for ADAM17 exosite inhibitor project, biochemical, FRET, human ADAM10 | 2,900 tested, 47% active | inhibition, % at 6.95 µM | recombinant ADAM10, EDANS/DABCYL FRET peptide cleavage, 3 h | shares compounds with ADAM17 inh | AID 743256, 2014;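 active = mean inhibition over the triplicate runs exceeds the activity threshold set in the earlier primary screen, cut at about 20% in these data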;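 note: 0% = DMSO wells and 100% = marimastat wells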
ADAM17 confirm: ADAM17 inhibitors, hit retest, confirmation, biochemical, QFRET peptide cleavage; inhibition, % at 6.95 µM; 2,900 tested, 65% active; AID 743257, 2014; recombinant ADAM17, EDANS/DABCYL QFRET peptide cleavage; shares compounds with ADAM17 inh;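 active = mean inhibition across replicates above the hit cutoff set in the primary screen, cut at about 8.5% in these data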;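 note: 0% = DMSO wells and 100% = marimastat wells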
An asterisk follows results filed as active; . = not tested or not shown.

SMILES	ADAM10 inh	proKLK7 act	GRIN3A LBD mod	ADAM17 inh	FAS TE block	ADAM10 ctr	ADAM17 confirm
COC(=O)[C@@]12CCCCN1[C@H](c1ccc(-c3ccc(Cl)c(Cl)c3)c(OC)c1)[C@@H]1C(=O)N(C)C(=O)[C@@H]12	8	-1	-10	-5	44	.	.
CC(C)Oc1cccc(-c2n[nH]c(=S)n2N=Cc2ccc(O)cc2O)c1	-6	0	.	-1	.	.	.
COc1ccccc1N1CCN(S(=O)(=O)c2ccc3c(c2)CCC(=O)N3)CC1	6	0	.	1	.	.	.
Clc1cc2c(cc1/C=N/Nc1nc(N3CCOCC3)nc(N3CCOCC3)n1)OCO2	-7	0	7	-6	12	.	.
O=C(COc1ccccc1Br)N1CCN(C(=O)c2cccs2)CC1	7	0	0	8.8*	-6	13	9.3*
COc1ccc(C2c3ccc4ccccc4c3Oc3ncn(CCN4CCOCC4)c(=N)c32)cc1OC (stereo not given)	11	1	1	8.6*	6	12	9.2*
Cc1nc(NC(=O)CSc2nc3ccccc3s2)sc1C(=O)N(C)C	2	0	-3	10*	-6	10	7
O=C(c1cncnc1)N1CCC(n2nnc3ncccc32)CC1	-6	0	.	0	.	.	.
COc1ccc(C[C@H]2CN3C(=NC[C@@H]3C)N2CCNC(=O)CCC2CCCCC2)cc1	18	0	-2	11*	-9	-11	-1
CCN(CC)S(=O)(=O)c1cc(NC(=O)C(C)N2CCc3ccccc32)ccc1C (stereo not given)	18	0	-4	10*	18	10	7
O=C(NC1CCCC1)c1ccc(COc2ccccc2)o1	-14	0	.	-12	.	.	.
Cc1ccc(NC(=O)CSc2n[nH]c(C)c2[N+](=O)[O-])cc1	1	0	4	-2	4	.	.
O=C(c1cn(Cc2ccccc2)nc1-c1ccc(Cl)cc1)N1CCN(c2ccccn2)CC1	0	1	-4	9.5*	21	16	6
CCOC(=O)[C@]12CCCCC/C=C\1N(CCc1ccc(Cl)cc1)C(=O)[C@H]2CC(=O)NCc1ccc(OC)c(OC)c1	10	0	.	4	.	.	.
CCN1C(=O)/C(=C/c2ccc(C)s2)NC1=S	14	0	0	10*	-2	12	12*
CCCCOCCCNC(=O)C[C@H]1C[C@@]2(C(=O)OC)C(=C[C@H](C(C)(C)C)O[C@@H]2C)N(Cc2ccco2)C1=O	6	0	.	0	.	.	.
O=C(OCc1nc2scc(-c3ccccc3)c2c(=O)[nH]1)c1cc(Cl)ccc1[N+](=O)[O-]	12	1	-7	8.6*	34	1	4
O=C(CCC(=O)N1CCOc2ccc(Cl)cc21)NCc1ccccc1	-2	0	-3	-3	10	.	.
COc1ccc(CCN(Cc2ccccn2)C(=S)Nc2ccccc2Cl)cc1OC	8	0	0	8.7*	10	10	8
Cc1nc(N2CCN(C)CC2)c2c(C)c(C(=O)Nc3ccc(C)c(F)c3)sc2n1	13	0	-2	8.8*	3	7	8.8*
Cc1c(C(=O)OCc2nc3scc(-c4ccccc4)c3c(=O)[nH]2)cccc1[N+](=O)[O-]	2	0	2	0	12	.	.
Cc1ccccc1OCC(=O)Nc1ccc(C)c(S(=O)(=O)N2CCCCCC2)c1	12	-1	-3	8.7*	27	26*	13*
Cc1ccc(S(=O)(=O)N2CCN(c3ccc(C(F)(F)F)cc3[N+](=O)[O-])CC2)cc1	18	-1	-2	10*	30	22*	11*
CC(C)(C)c1ccc(-c2nc(NCc3cccnc3)c3ccccc3n2)cc1	13	-1	8	13*	45	18	12*
O=[N+]([O-])c1cccc(N=Cc2ccccc2)c1	5	0	-3	0	-3	.	.
SMILES	ADAM10 inh	proKLK7 act	GRIN3A LBD mod	ADAM17 inh	FAS TE block	ADAM10 ctr	ADAM17 confirm
C[C@H](O)[C@@H]1CN2CCc3ccc(-c4ccc5c(c4)OCO5)cc3[C@@H]2C[C@@H]1N(C)C(=O)Nc1ccccc1	0	1	.	-3	.	.	.
COc1cc(NCc2ccccc2)c2ncn(Cc3ccccc3)c2c1	15	0	-2	12*	13	14	7
O=C(NC1CCCCN(Cc2cccc(Cl)c2)C1=O)c1ccc(COc2ccccc2)cc1 (stereo not given)	13	1	.	10*	.	15	11*
O=C(N/N=C/c1cc2c(cc1Br)OCO2)c1ccccn1	-9	0	-1	-1	-2	.	.
Cc1cccc(Nc2nnc(SCC(=O)c3ccc(Br)s3)s2)c1C	12	0	-1	12*	20	16	12*
CC(C)(C)NC(=S)Nc1cccc(C(F)(F)F)c1	1	0	-7	-3	8	.	.
Cn1cccc1-c1cc(C(=O)N/N=C/c2ccccc2Cl)[nH]n1	-2	0	-15	-5	5	.	.
CCOc1ccc(CCNC(=O)COC(=O)c2cccnc2OCC)cc1OCC	-2	0	1	-5	-6	.	.
CN(CC(=O)Nc1ccc(Cl)c(C(F)(F)F)c1)C(=O)c1ccc(OCC2CCCO2)cc1 (stereo not given)	13	0	-2	8.7*	10	25*	9.7*
COc1ccc(C(=O)Nc2ccc(S(=O)(=O)N3CCN(C)CC3)cc2)cc1	-2	0	0	4	-4	.	.
COc1ccc(-c2cn[nH]c2-c2ccc(OCc3ccc([N+](=O)[O-])cc3)cc2O)cc1OC	11	0	15*	9.8*	12	25*	14*
Cc1ccc(NC(=O)/C(=C\c2cccc([N+](=O)[O-])c2)NC(=O)c2cccs2)cc1	-6	0	1	-3	30	.	.
O=C(C1CCN(c2ncnc3c2sc2cccc(F)c23)CC1)N1CCN(C(=O)C2CCCO2)CC1 (stereo not given)	-94	-2	.	-23	.	.	.

Assay outcomes (PubChem)
